Results filed as inconclusive are left out. Where a call stands in place of a potency, no number is given. Active and inactive are the calls of the source. Calls come from the whole dose curve; as a rule, active = well fitted cell-killing curve with a large enough effect; inconclusive = small, poorly fitted or top-dose-only effect; inactive = flat fitted curve, though single readings scatter.

This experiment can be described thus: Compound cytotoxicity measured by an ATP content assay as a counter-screen for lead compounds in human iPSC derived neural progenitor cells (hNPCs). The note with it: human iPSC-derived NPC viability, ATP luminescence; series mostly up to 46.1 µM. As to the method:
National Center for Advancing Translational Sciences [NCATS] Johns Hopkins University School of Medicine Florida State University Assay Overview: Many compounds can cause cytotoxicity at high compound concentrations. […] The compound cytotoxicity may also cause side effects or toxicity in human. Thus, the compound cytotoxicity needs to be measured in each cell type and each compound incubation time - same as these in the compound screening assay. The compound cytotoxicity can be measured by cell viability assays such as the ATP content assay. We use an ATP content assay kit for cell viability measurement. It measures ATP content (level) in human iPSC derived neural progenitor cells (hNPCs) using a luminescence readout that is proportional to viable cell numbers. Decrease in the luminescence signal after the compound treatment indicates reduced cell viability and cell death caused by compound treatment.
Assay Protocol Summary: The medium for hNPCs consists of DMEM/F12, N2 supplement (ThermoFisher, Cat.# 17502048), NEAA (ThermoFisher, Cat. # 11140050), 2 ug/ml heparin, 2 uM cyclopamine, and B27 (ThermoFisher, Cat. # 17504044). The ATP content assay kit (PerkinElmer, Cat.# 6016731) was used to determine cell viability. The reagent was reconstituted and prepared as described by the manufacturer. Cells were seeded in 384- or 1536-well assay plates and cultured at 37 C with 5% CO2 for 16 to 20 hours. The typical cell seeding density in the 1536-well plate assay is 350 cells/well in 3 ul medium for hNPCs in the tissue cultured treated/PDL coated plates. Compounds were added to cells and incubated for a specific time such as 6, 24, or 72 hours before addition of the reagent mixture of the ATP content assay kit at 1:1 ratio. After incubation at room temperature for 10 minutes, the luminescence intensity in assay plates was measured using a ViewLux plate reader (PerkinElmer). […] The percentage inhibitions of the decreased cell viability by small molecules were then calculated that indicate compound cytotoxicity.
(In general: A counterscreen serves to expose hits that act by an unwanted route or on another target.)
As to `CC=CC[C@@H](C)C(=O)[C@H]1C(=O)N[C@@H](C(C)C)C(=O)N(C)CC(=O)N(C)[C@@H](CC(C)C)C(=O)N[C@@H](C(C)C)C(=O)N(C)[C@@H](CC(C)C)C(=O)N[C@@H](C)C(=O)N[C@H](C)C(=O)N(C)[C@@H](CC(C)C)C(=O)N(C)[C@@H](CC(C)C)C(=O)N(C)[C@@H](C(C)C)C(=O)N1C`, the Potency result was “inactive”.
For `CS(=O)(=O)c1ccc(-c2cn3ccccc3n2)cc1`, the Potency was 7.74 µM (active).
The same measure for `NC(N)=NN=C(/C=C/c1ccc([N+](=O)[O-])o1)/C=C/c1ccc([N+](=O)[O-])o1`: 1.95 µM (active); for `c1ccc(CCNc2nc(-c3ccccc3)cs2)cc1`: “inactive”.
The same measure for `N#C/C(=C\c1ccc(O)c(O)c1)C(=O)Nc1ccccc1`: “inactive”; for `O=C(O)Cc1ccc(-c2ccccc2)cc1`: “inactive”; for `O=C1C[C@@H](c2ccc(O)cc2)Oc2cc(O)cc(O)c21`: “inactive”.
As for `CN1CC(=O)N/C1=N/C(=O)Nc1cccc(Cl)c1`, the Potency entry was “inactive”.
Then `CCOC1OC(=O)C[C@H]1NC(=O)[C@@H]1CCCN1C(=O)[C@@H](NC(=O)c1ccc(N)c(Cl)c1)C(C)(C)C` (stereo not given in full), with “inactive”; and `CCC(C(=O)O)c1ccc(N2Cc3ccccc3C2=O)cc1` (stereo not given), with “inactive”; and `O=C(Nc1cc2cc[nH]c2cn1)c1ccccc1`, with 0.346 µM (active).
Then `CC1(C)OC2=C(C(=O)c3ccccc3C2=O)[C@H](NCc2ccccc2)[C@H]1O`, with 3.98 µM (active); and `CCCCCCCCCCCC(=O)[O][Sn]([CH2]CCC)([CH2]CCC)[O]C(=O)CCCCCCCCCCC`, with “inactive”; and `C[C@@H](N)c1ccc(C(=O)Nc2ccnc3[nH]ccc23)cc1`, with “inactive”.
As for `CC(C(=O)O)c1ccc(-c2ccccc2)c(F)c1` (stereo not given), the Potency result was “inactive”.
Then `CC(=O)OC(C)OC(=O)C(C)c1ccc(-c2ccccc2)c(F)c1` (stereo not given), with “inactive”.
The same measure for `O=C(O)[C@H](CC(=O)N1C[C@@H]2CCCC[C@H]2C1)Cc1ccccc1`: “inactive”; for `CCCCCCOc1ccccc1C(N)=O`: “inactive”.
The same measure for `CC(C)(C)COc1ccc(-n2cc(C(=O)O)cn2)cc1C#N`: “inactive”; for `CCOCCOC(=O)/C=C/c1ccc(OC)cc1`: “inactive”; for `CC(=O)Nc1ccc([C@H](C)C(=O)Nc2ncc(C(C)C)s2)cc1`: “inactive”.
For the compound `CCC(C)SSc1ncc[nH]1` (stereo not given), the Potency was 19.5 µM (active).
Take `CC(C)c1ccc2oc3nc(N)c(C(=O)O)cc3c(=O)c2c1`: the Potency was 3.46 µM (active).
Then `CN1CC(=O)N2C(Cc3c([nH]c4ccccc34)[C@H]2c2ccc3c(c2)OCO3)C1=O` (stereo not given in full), with “inactive”.
For the compound `[O-][n+]1ccccc1SSc1cccc[n+]1[O-]`, the Potency is 0.112 µM (active).
With `OCc1ccc(-c2ccc(-c3ccc(CO)s3)o2)s1`, the Potency is 10.9 µM (active).
As for `CN(C)CCCSc1ccccc1NC(=O)/C=C/c1ccccc1`, the Potency entry is “inactive”.
`O=c1[nH]nc(Sc2ncc([N+](=O)[O-])s2)n1-c1ccc2c(c1)OCCO2`: the Potency is 1.73 µM (active).
For `O=C(O)CCC(=O)c1ccc(-c2ccccc2)cc1`, the Potency entry was “inactive”.
Regarding `Cc1cc(O)c2ccccc2c1O`, the Potency is 4.89 µM (active).
Then `COc1ccc(-c2cc(=O)c3c(O)cc(O)cc3o2)cc1O`, with “inactive”; and `O=C(OCc1ccccc1)c1ccc(O)cc1`, with “inactive”; and `Nc1cc(C(F)(F)F)ccc1S`, with 19.5 µM (active).
Then `CC(C(=O)O)c1ccc2c(c1)[nH]c1ccc(Cl)cc12` (stereo not given), with “inactive”; and `COc1cccc(-c2cc(=O)c3ccccc3o2)c1N`, with 15.5 µM (active).
On to `CNC(=O)c1ccccc1Sc1ccc2c(/C=C/c3ccccn3)n[nH]c2c1`, for which the Potency was 7.74 µM (active).
The same measure for `CO[C@H]1C(=O)[C@]2(C)[C@@H](OC)C[C@H]3OC[C@@]3(OC(C)=O)[C@H]2[C@H](OC(=O)c2ccccc2)[C@]2(O)C[C@H](OC(=O)[C@H](O)[C@@H](NC(=O)OC(C)(C)C)c3ccccc3)C(C)=C1C2(C)C`: “inactive”; for `O=C(Nc1ncc([N+](=O)[O-])s1)c1cccs1`: “inactive”.
For the compound `COc1ccnc2c1CCCCC2S(=O)c1nc2ccccc2[nH]1` (stereo not given), the Potency entry is “inactive”.
In the case of `Cc1[nH]c(C=C2C(=O)Nc3ccccc32)c(C)c1CCC(=O)O`, the Potency result is “inactive”.

Source of the values: PubChem BioAssay AID1224860 (National Center for Advancing Translational Sciences (NCATS), 2016).
